Measured values reported in PubChem BioAssay (Tox21).
A number with no mark means an inactive call. Active and inactive are the calls of the source. The call rests on the fitted dose curve; in most records, active means well fitted curve in the direction sought with a large enough effect in the repeat runs; inconclusive means weak or mixed curves; inactive means flat fitted curve, though single readings scatter. Positions of bridges follow the written chain, without caps; N, C: chain ends. Non-standard residues stand in square brackets, D forms with d. Residues, ends and D or L forms follow the SMILES beside them. hArg = N=C(N)NCCCC[C@H](N)C(=O)O; Mpa = O=C(O)CCS

Test: qHTS assay to test for compound auto fluorescence at 590 nm (red) in HepG2 cell free culture (AID 720684)
Settings: cell-free medium autofluorescence, red 540/590 nm; series mostly up to 91.3 µM
Source text: U.S. Tox21 Program National Center for Advancing Translational Sciences [NCATS] NIH Chemical Genomics Center [NCGC] U.S. Environmental Protection Agency [EPA] National Institutes of Environmental Health Sciences [NIEHS] National Toxicology Program [NTP] U.S. Food and Drug Administration [FDA] Tox21 Assay Overview: Compound auto fluorescence often interferes with screening of the compound library against various biological targets and signaling pathways. Some of these compounds may have fluorophoric properties. Such properties may interfere with the assay outputs resulting in false positives and/or negatives. To decrease such complications and ensure the compound activities are relevant in terms of biological response, the Tox21 10K compound library was screened for auto fluorescence. From the fluorophores used as reporter signals in our screening assays, the auto fluorescence equivalencies of compounds against three fluorophores have been evaluated: Triamterene, Fluorescein and Rose Bengal sodium for blue, green and red fluorescence, respectively. The fluorescence intensities were measured using Excitation/Emission wavelengths at 405/460nm, 485/535nm and 540/590nm for blue, green and red labels, respectively. This assay includes the red fluorescence data.
Tox21 Assay Protocol Summary: 5 uL of culture medium (MEM containing 10% FBS) per well was dispensed into black wall/clear bottom 1536-well plates using a Multidrop Combi Dispenser (ThermoFisher Scientific, Waltham, MA). After 23 nL compound or DMSO vehicle was transferred into assay plate by a pintool work station (Kalypsys, San Diego, CA), fluorescence intensities in the assay plates were measured by an Envision (PerkinElmer, Shelton, CT) plate reader using three labels for measuring blue, green and red fluorescence at […] 460, 535 and 590nm respectively.
On the % scale 0 is the no-effect control and ±100 the full control effect.

Compound | outcome | fluorescence, % of Rose Bengal
CC1CC(=O)CC(C)(C)C1 (stereo not given) | inactive | 
Fc1ccccc1 | inactive | 
Cc1ncc([N+](=O)[O-])n1CC(C)O (stereo not given) | inactive | 
CC1c2ccccc2CN1NC(=O)c1ccc(Cl)c(S(N)(=O)=O)c1 (stereo not given) | inactive | 
O=Cc1ccccc1Cl | inactive | 
Nc1nc(-c2ccccc2)c(Br)c(=O)[nH]1 | inactive | 
OCCN1CCOCC1 | inactive | 
[O]=[Mo](=[O])=[O] |  | 0.0301% [at 18.6 µM]
CN(C)CCN(C)CCO | inactive | 
CC1(C)CC(OC(=O)CCCCCCCCC(=O)OC2CC(C)(C)NC(C)(C)C2)CC(C)(C)N1 |  | 0.143% [at 18.6 µM]
Cc1cccc(Cl)c1 | inactive | 
CC1(C)Oc2ccc(C#N)cc2[C@@H](N2CCCC2=O)[C@@H]1O | inactive | 
O=C(NCN1CCOCC1)c1cnccn1 | inactive | 
CCC(=O)c1c(O)cc(O)cc1O | inactive | 
NCCOCCN | inactive | 
O/N=C/C=N/O | inactive | 
C=CCOC(=O)CCCCCC | inactive | 
CC12CCC(C1)C(C)(C)C2O (stereo not given) | inactive | 
CC(=O)CC(=O)Nc1ccc(C)cc1C | inactive | 
COc1cc2c(cc1OC)C(=O)C(CC1CCN(Cc3ccccc3)CC1)C2 (stereo not given) | inactive | 

Compound | outcome | fluorescence, % of Rose Bengal
O=C(O)c1cc2ccccc2nc1C(=O)O | inactive | 
COC(=O)c1ccccc1C(=O)O | inactive | 
CCCCCCCCCCOC(C)=O | inactive | 
CC(O)CC(C)O (stereo not given) | inactive | 
C=CCCCCCCCC | inactive | 
CCCCCc1cccc(=O)o1 | inactive | 
CCc1occc(=O)c1O | inactive | 
CC(C)Cn1cnc2c1c(=O)n(C)c(=O)n2C | inactive | 
OCC1CCC(CO)CC1 (stereo not given) | inactive | 
CCC[C@@H]1C[C@@H](C(=O)N[C@@H]([C@H]2O[C@H](SC)[C@H](O)[C@@H](O)[C@H]2O)[C@@H](C)O)N(C)C1 | inactive | 
C=C(C)c1cccc(C(C)(C)N=C=O)c1 | inactive | 
CCCCOCCOC(=O)COc1ccc(Cl)cc1Cl | inactive | 
CCCCSCCCC | inactive | 
CO[C@@]1(NC(=O)Cc2cccs2)C(=O)N2C(C(=O)O)=C(COC(N)=O)CS[C@@H]21 | inactive | 
O=C1OCCO1 | inactive | 
c1ccc2cnccc2c1 | inactive | 
C=CCCCC | inactive | 
COC(C)(OC)OC | inactive | 
CC(=O)CCc1ccc(OC(C)=O)cc1 | inactive | 
NC(=O)[C@@H]1CSSCCC(=O)N[C@@H](CCCCN=C(N)N)C(=O)NCC(=O)N[C@@H](CC(=O)O)C(=O)N[C@@H](Cc2c[nH]c3ccccc23)C(=O)N2CCC[C@H]2C(=O)N1 ([Mpa][hArg]GDWPC-NH2; disulfide 1-7) | inactive | 
